Shown are actives, neighbours in structure and some others; about 19% of the full set was active somewhere.
RORg inh: ROR gamma (mouse) transcription inhibition | AID 2551 | P51450 | actives 5.4% (n = 310,000) | Potency, µM (titrated, usually from 53.6 µM), inactives show at the top dose activity change, negative = inhibition, hits mostly inhibitors | Drosophila S2 Gal4-RORgamma UAS-luciferase reporter, 20 h; note: nearly all actives have a fitted effect of over 60% in size
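Compounds are pin-transferred onto Drosophila Schneider cells expressing a copper-inducible Gal4–ROR gamma transactivation domain fusion. After 1 hr, copper sulfate is added to 700 uM final; luciferase is read 20 hr later.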
VP16 counter: counter-screen for ROR gamma inhibitors: Gal4-VP16 reporter; Drosophila S2 Gal4-VP16 UAS-luciferase, luminescence, 20 h; Potency, µM (series often up to 53.6 µM), without a hit: top-dose activity, negative = inhibition, actives largely listed as inhibitors; actives 3.5% (n = 310,000); AID 2546;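 note: Gal4-VP16 expression switched on by copper sulfate through the metallothionein promoter; nearly all actives have a fitted effect of over 50% in size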
TDP1 block: TDP1 (human) enzyme inhibition; Q9NUW8; recombinant TDP1, AlphaScreen DNA substrate cleavage; Potency, µM (highest dose often 130 µM), for the others: at the top dose activity change, negative = inhibition, most hits filed as inhibitors; actives 0.28% (n = 350,000); AID 485290; note: nearly all actives have a fitted effect of over 40% in size
Target sequence (Q9NUW8 whole entry, looked up): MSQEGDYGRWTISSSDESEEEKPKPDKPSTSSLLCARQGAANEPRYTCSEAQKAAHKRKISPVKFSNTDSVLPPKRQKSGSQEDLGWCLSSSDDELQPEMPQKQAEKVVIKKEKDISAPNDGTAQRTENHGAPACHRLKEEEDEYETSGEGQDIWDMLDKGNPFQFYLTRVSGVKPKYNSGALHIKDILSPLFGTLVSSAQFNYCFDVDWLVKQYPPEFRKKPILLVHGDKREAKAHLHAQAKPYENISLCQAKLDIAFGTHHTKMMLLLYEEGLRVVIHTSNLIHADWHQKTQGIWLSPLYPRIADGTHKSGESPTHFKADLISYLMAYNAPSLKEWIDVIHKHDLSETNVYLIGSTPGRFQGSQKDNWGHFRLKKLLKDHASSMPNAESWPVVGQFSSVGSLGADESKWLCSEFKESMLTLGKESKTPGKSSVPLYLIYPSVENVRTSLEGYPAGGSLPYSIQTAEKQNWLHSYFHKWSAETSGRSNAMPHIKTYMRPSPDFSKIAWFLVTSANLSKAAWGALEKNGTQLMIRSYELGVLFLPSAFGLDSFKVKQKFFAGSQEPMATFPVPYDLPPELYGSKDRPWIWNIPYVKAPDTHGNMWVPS
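Steps: enzyme plus compound, 15 min RT; add biotin/phosphotyrosine-FITC oligonucleotide (15 nM final), react 5 min; add donor/acceptor beads (10 ug/ml final), 10 min; read AlphaScreen. Tdp1 at 1 nM final.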
TDP1 cell noCPT: qHTS for Inhibitors of human tyrosyl-DNA phosphodiesterase 1 (TDP1): qHTS in cells in absence of CPT; DT40 Tdp1-/- hTDP1 cells, no CPT, ATP luminescence, 48 h; Potency, µM (titrated, usually from 46.2 µM), for inactives: top-dose activity change, negative = growth inhibition, hits mostly inhibitors; actives 15% (n = 420,000); AID 686978, 2013; note: nearly all actives have a fitted effect of over 55% in size
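Chicken DT40 Tdp1-/- cells complemented with human TDP1, screened without camptothecin (DMSO vehicle only), 400 cells/well. Compounds pin-transferred, cells incubated at 37 °C for at least 48 hr. Growth read as ATP-dependent luminescence (CellTiter-Glo, 30 min at RT).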
TDP1 cell CPT: DT40-hTDP1 cell growth loss with CPT; Potency, µM (highest dose often 46.2 µM), for the others: at the highest dose activity change, negative = growth inhibition, hits mostly inhibitors; actives 12% (n = 420,000); AID 686979; chicken DT40 Tdp1-/-;hTDP1 cells + 20 nM CPT, ATP luminescence, 48 h; note: nearly all actives have a fitted effect of over 55% in size
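Chicken DT40 Tdp1-/- cells stably complemented with human TDP1 were seeded at 400 cells/well in medium containing 20 nM camptothecin, exposed to pin-transferred compounds, and grown at 37 °C for at least 48 hr. Viability was read as ATP luminescence.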
* = called active by the depositor; [ ] = dose if it differs, or a comment. Calls come from the whole dose curve; as a rule, active = well fitted curve in the direction sought with a large enough effect; inconclusive = small, poorly fitted or top-dose-only effect, or another doubt; inactive = no such curve, though single readings can be large; an effect the other way counts as inactive or inconclusive. % is set by controls: 0 for no effect and ±100 for the full control effect; potency is the fitted concentration of half-maximal effect.

Oc1c(C(c2ccccc2Cl)N2CCCC2)ccc2cccnc12 (stereo unspecified) was read as RORg inh 1.6µM*, VP16 counter -80%, TDP1 block 6%, TDP1 cell noCPT 16µM* and TDP1 cell CPT 15µM*.
Clc1cccc(OCCOCCN2CCNCC2)c1Cl was read as TDP1 cell noCPT 23µM* and TDP1 cell CPT -18%.
CCCc1cc(C(=O)Cc2ccc(F)cc2)c(O)cc1O was read as RORg inh 11µM*, VP16 counter inconclusive, TDP1 block 3%, TDP1 cell noCPT inconclusive and TDP1 cell CPT inconclusive.
For COC(=O)Cc1ccc(NC(=S)NCc2ccc(S(N)(=O)=O)cc2)cc1 the results were RORg inh 0%, VP16 counter -3%, TDP1 cell noCPT -17% and TDP1 cell CPT 21µM*.
CCOc1ccccc1NC(=O)CSc1nnc(C2CC2)n1CC was read as RORg inh 4%, VP16 counter -6%, TDP1 block 3%, TDP1 cell noCPT -13% and TDP1 cell CPT -3%.
CC(Nc1ccc2c(c1)OCCO2)C(=O)N1CCc2ccccc21 (stereo unspecified) was read as RORg inh inconclusive, VP16 counter 6%, TDP1 block 3%, TDP1 cell noCPT -20% and TDP1 cell CPT -20%.
`CCOC(=O)c1c(-c2ccccc2)csc1NC(=O)CSc1ccccc1` gave RORg inh 6%, VP16 counter inconclusive, TDP1 block 5%, TDP1 cell noCPT inconclusive and TDP1 cell CPT -20%.
`Fc1cccc(-c2cc3nc4c(c(N5CCOCC5)n3n2)CCCC4)c1` gave RORg inh -12%, VP16 counter 8%, TDP1 block 2%, TDP1 cell noCPT inconclusive and TDP1 cell CPT 18µM*.
`CCOc1ccccc1Nc1ccnc2cc(Cl)ccc12` gave RORg inh -16%, VP16 counter -2%, TDP1 block 3%, TDP1 cell noCPT 23µM* and TDP1 cell CPT inconclusive.
For O=C(NCCc1csc(-c2cccc(F)c2)n1)c1ccc(Br)o1 the results were TDP1 block -5%, TDP1 cell noCPT inconclusive and TDP1 cell CPT inconclusive.
Screening Nc1c(C(=O)Nc2cccc(F)c2)nnn1-c1cccc(C(F)(F)F)c1 returned RORg inh inconclusive, VP16 counter -1%[10 µM], TDP1 block 3%, TDP1 cell noCPT inconclusive and TDP1 cell CPT inconclusive.
For COc1cccc(/C=N/N2C(=O)CSC2=S)c1O the results were RORg inh 4µM*, VP16 counter 4.5µM*, TDP1 block 0%, TDP1 cell noCPT inconclusive and TDP1 cell CPT inconclusive.
For O=C(O)CC1=C(c2ccc(F)cc2)CCC1=O the results were RORg inh 3%, VP16 counter -8%, TDP1 block 0%, TDP1 cell noCPT -11% and TDP1 cell CPT -10%.
CC(=O)N1CCC2(CC1)CN(c1ccccn1)C2 was read as RORg inh -6%, VP16 counter 7%, TDP1 cell noCPT inconclusive and TDP1 cell CPT -21%.
`COCCCNC(=O)CSc1nc2ccccc2c(=O)n1Cc1ccc2c(c1)OCO2` gave RORg inh 8%, VP16 counter -7%, TDP1 block 1%, TDP1 cell noCPT -15% and TDP1 cell CPT -10%.
Screening Cc1ccc(C(c2nnnn2CC2CCCO2)N2CCN(c3cccc(C)c3C)CC2)cc1 (stereo unspecified) returned RORg inh 43%, VP16 counter 3%, TDP1 block 2%, TDP1 cell noCPT 23µM* and TDP1 cell CPT inconclusive.
For COc1cc(C(=O)OCCC(C)C)cc(OC)c1O the results were RORg inh 23%, VP16 counter -2%, TDP1 block -5%, TDP1 cell noCPT -24% and TDP1 cell CPT -16%.
`O=[N+]([O-])c1ccc(C=Nc2ccc(Cl)c([N+](=O)[O-])c2)s1` gave RORg inh inconclusive, VP16 counter -24%[10 µM] and TDP1 block -3%.
Screening COc1ccc(Cn2cc(C(=O)c3ccc(Cl)cc3)c(=O)c3cc4c(cc32)OCO4)cc1 returned TDP1 block 7%, TDP1 cell noCPT 23µM* and TDP1 cell CPT inconclusive.
Screening CCc1ccc2[nH]c(O)c(N=Nc3nc(-c4ccccc4)cs3)c2c1 returned RORg inh 13µM*, VP16 counter inconclusive, TDP1 block 14%, TDP1 cell noCPT inconclusive and TDP1 cell CPT inconclusive.
`CC(=O)N1c2ccc(S(=O)(=O)N3CCCC(C(=O)Nc4ccc(F)cc4)C3)cc2CC1C` (stereo unspecified) gave RORg inh inconclusive, VP16 counter inconclusive, TDP1 cell noCPT 23µM* and TDP1 cell CPT inconclusive.
N/C(=N\O)c1ccc(Oc2ccccc2Cl)c([N+](=O)[O-])c1 was read as RORg inh -38%, VP16 counter 14%, TDP1 cell noCPT 3% and TDP1 cell CPT 0%.
`CCc1ccc(N2CCn3c2nc2c3c(=O)n(Cc3c(F)cccc3Cl)c(=O)n2C)cc1` gave TDP1 block -3%, TDP1 cell noCPT inconclusive and TDP1 cell CPT inconclusive.
COc1ccc(C(CCN2CCCC2)c2c(OC)cc(OC)c3c(-c4ccccc4)cc(=O)oc23)cc1 (stereo unspecified) was read as RORg inh inconclusive, VP16 counter inconclusive, TDP1 block 10%, TDP1 cell noCPT 16µM* and TDP1 cell CPT inconclusive.
`Cc1ccc(O)c(C(=O)c2cnc3c(c2)COc2ccc(C)cc2-3)c1` gave RORg inh inconclusive, VP16 counter 18%, TDP1 block 9%, TDP1 cell noCPT inconclusive and TDP1 cell CPT inconclusive.
CC[C@H]1C(c2cccc(C)c2)=NN(c2ccccc2)[C@@H]1CO was read as RORg inh 21% and VP16 counter -13%.
For CN1CCN(C(=O)/C(=C/c2cccs2)NC(=O)c2cccs2)CC1 the results were RORg inh -23%, VP16 counter -9%, TDP1 block -3%, TDP1 cell noCPT -5% and TDP1 cell CPT 1%.
Screening O=C(Cc1ccccc1F)Nc1nc(-c2ccc(F)c(F)c2)cs1 returned RORg inh inconclusive, VP16 counter -7%, TDP1 block 6%, TDP1 cell noCPT 2.1µM* and TDP1 cell CPT 5.2µM*.
Screening CC1CCC(NC(=O)COC(=O)C2CC3CCCC(C2)C3=O)CC1 (stereo unspecified) returned TDP1 block 5%, TDP1 cell noCPT -3% and TDP1 cell CPT -6%.
